This is an account of results in the supplement of paper PMC11732987, “Enantioselective OTUD7B fragment discovery through chemoproteomics screening and high-throughput optimisation” (Communications Chemistry, 2025).

Molecules are shown by their SMILES. A number with no mark means an inactive call.

What all share (assay): log2 ratio of Biotin-Ahx-Ub-VS probe labelling (fragment/DMSO); higher = less target engagement (more negative = stronger competition), active = hit call of the paper (q ≤ 0.05, log2 ratio ≤ -1)
What all share (conditions): compound concentration: 200 uM; treatment time: 3 h

The target of one test is T1, OTUD6B (UniProt Q8N6M0).
T1 sequence (whole entry): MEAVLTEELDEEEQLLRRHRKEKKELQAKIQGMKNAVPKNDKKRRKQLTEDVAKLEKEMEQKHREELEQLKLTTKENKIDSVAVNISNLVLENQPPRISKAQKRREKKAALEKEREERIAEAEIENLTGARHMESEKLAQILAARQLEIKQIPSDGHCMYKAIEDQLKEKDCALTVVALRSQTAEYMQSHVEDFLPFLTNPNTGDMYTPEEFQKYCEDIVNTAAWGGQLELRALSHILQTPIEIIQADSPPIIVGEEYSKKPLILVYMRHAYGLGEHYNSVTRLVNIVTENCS
The gist of the method:
(§1)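 The table lists average log2 ratios of fragment over vehicle, from an unpaired t-test on global-median-normalised Spectronaut label-free quantities. Proteins with ≥2 unique peptides were used. Samples were HEK293T lysate (495 µg) treated in triplicate with fragment at 200 µM or vehicle for 3 h, then with Biotin-Ahx-Ub-VS (0.5 µM final) for 1 h, with labelled DUBs NeutrAvidin-enriched and run by diaPASEF LC-MS/MS.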

A further test deals with T2, OTUD7B (UniProt Q6GQQ9).
T2 sequence (whole entry): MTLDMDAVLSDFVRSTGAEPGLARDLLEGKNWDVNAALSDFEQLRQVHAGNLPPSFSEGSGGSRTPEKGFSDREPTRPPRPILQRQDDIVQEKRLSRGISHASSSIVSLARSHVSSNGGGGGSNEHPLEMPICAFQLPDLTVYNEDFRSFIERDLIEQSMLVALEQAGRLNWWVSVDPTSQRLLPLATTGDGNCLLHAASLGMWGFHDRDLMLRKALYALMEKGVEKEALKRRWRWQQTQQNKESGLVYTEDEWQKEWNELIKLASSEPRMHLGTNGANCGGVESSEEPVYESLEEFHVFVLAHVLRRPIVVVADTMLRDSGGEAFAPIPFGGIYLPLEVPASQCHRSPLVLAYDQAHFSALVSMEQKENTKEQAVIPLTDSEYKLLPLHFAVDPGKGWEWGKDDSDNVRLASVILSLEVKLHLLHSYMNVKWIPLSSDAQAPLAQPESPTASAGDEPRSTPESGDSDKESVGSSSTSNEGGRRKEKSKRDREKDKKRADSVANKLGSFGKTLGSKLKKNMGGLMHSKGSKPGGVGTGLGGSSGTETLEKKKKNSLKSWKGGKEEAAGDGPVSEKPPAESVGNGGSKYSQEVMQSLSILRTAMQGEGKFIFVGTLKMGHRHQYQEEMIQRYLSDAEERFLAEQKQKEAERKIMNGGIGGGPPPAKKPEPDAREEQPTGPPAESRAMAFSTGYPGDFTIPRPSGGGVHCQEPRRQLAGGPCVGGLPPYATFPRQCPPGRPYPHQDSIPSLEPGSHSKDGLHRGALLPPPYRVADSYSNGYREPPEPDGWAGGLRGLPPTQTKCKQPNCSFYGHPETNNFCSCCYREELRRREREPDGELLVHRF
The gist of the method:
as §1

The target in another test is PRPF8 (UniProt Q6P2Q9). The gist of the method: as §1
A further test deals with T3, PSMD7 (UniProt P51665).
T3 sequence (whole entry): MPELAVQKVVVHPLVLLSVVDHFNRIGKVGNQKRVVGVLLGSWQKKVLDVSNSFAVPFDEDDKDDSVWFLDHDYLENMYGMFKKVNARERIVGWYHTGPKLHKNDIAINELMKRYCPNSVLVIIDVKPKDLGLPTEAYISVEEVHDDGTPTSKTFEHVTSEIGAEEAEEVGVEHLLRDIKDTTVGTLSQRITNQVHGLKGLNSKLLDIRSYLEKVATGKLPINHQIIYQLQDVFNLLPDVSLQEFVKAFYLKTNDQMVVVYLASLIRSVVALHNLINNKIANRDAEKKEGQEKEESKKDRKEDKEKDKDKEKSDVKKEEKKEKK
In short, it runs like this: as §1

The target of the next test is UCHL1 (UniProt P09936). In short, it runs like this: as §1
The target of a further test is T4, UCHL3 (UniProt P15374).
T4 sequence (whole entry): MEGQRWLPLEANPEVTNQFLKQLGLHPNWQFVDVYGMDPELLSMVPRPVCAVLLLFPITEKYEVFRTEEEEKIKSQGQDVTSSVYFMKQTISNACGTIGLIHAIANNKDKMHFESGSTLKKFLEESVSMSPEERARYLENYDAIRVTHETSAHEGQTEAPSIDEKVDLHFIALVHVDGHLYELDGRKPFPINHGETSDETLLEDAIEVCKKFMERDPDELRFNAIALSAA
In short, it runs like this:
as §1

For a further test, the target named is T5, UCHL5 (UniProt Q9Y5K5).
T5 sequence (whole entry): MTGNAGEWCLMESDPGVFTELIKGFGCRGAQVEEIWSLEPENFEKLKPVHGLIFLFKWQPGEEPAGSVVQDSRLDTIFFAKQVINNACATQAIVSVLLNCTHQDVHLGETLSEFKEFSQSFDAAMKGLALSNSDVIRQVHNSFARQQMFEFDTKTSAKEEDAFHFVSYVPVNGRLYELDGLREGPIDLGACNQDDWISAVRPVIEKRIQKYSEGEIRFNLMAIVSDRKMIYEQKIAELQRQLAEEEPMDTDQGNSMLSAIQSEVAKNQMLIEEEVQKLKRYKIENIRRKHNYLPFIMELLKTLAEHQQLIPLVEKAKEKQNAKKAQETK
The gist of the method: as §1

The target in the next test is USP10 (UniProt Q14694). In short, it runs like this: as §1
A further test concerns the target T6, USP15 (UniProt Q9Y4E8).
T6 sequence (whole entry): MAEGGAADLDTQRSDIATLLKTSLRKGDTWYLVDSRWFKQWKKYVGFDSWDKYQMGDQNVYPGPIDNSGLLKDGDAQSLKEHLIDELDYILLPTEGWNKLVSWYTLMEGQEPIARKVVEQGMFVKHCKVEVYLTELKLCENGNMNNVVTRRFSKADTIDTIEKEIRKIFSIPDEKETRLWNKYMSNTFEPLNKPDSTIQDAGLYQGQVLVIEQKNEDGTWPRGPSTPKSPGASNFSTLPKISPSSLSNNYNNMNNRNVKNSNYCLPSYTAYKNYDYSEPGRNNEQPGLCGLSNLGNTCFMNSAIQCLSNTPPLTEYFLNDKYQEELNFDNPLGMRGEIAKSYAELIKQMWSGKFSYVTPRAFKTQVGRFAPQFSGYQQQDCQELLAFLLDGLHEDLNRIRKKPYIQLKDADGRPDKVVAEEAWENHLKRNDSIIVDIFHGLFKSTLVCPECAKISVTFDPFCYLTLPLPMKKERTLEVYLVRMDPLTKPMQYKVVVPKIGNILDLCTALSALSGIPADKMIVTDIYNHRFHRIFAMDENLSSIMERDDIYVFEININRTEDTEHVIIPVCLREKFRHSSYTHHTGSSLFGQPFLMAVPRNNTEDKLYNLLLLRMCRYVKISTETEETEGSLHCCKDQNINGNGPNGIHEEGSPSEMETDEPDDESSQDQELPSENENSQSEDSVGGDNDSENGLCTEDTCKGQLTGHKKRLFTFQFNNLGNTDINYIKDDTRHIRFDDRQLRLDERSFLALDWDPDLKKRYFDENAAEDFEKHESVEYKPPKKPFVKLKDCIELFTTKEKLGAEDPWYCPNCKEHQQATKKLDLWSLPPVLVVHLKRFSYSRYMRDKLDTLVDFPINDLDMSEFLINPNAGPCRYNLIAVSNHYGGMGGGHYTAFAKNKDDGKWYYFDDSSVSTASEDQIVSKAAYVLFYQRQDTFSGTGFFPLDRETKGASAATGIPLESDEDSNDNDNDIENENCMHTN
In short, it runs like this:
as §1

Another test has as its target USP16 (UniProt Q9Y5T5). The gist of the method:
as §1

Chain of USP10 (Q14694 whole entry): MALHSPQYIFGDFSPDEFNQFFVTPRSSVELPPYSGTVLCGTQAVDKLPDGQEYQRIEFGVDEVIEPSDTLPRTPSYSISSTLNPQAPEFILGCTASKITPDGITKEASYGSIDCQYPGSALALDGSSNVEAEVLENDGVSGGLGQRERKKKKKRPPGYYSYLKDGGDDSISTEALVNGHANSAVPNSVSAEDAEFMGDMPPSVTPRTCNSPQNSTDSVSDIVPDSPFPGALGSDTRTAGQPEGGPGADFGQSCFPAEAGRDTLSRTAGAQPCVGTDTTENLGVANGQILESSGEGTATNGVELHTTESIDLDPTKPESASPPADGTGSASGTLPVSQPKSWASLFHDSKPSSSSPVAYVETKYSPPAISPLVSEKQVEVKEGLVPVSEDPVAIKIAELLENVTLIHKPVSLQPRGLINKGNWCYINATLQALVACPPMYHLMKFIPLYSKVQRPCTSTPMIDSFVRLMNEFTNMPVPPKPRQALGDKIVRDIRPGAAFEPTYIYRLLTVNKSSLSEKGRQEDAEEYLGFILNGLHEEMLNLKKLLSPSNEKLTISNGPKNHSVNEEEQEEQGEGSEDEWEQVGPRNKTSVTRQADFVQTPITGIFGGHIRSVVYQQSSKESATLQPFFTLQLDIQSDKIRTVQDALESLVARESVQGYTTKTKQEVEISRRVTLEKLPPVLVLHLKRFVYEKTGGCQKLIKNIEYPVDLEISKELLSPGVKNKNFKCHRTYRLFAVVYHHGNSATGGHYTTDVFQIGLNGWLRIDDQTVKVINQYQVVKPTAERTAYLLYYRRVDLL
Chain of UCHL1 (P09936 whole entry, looked up): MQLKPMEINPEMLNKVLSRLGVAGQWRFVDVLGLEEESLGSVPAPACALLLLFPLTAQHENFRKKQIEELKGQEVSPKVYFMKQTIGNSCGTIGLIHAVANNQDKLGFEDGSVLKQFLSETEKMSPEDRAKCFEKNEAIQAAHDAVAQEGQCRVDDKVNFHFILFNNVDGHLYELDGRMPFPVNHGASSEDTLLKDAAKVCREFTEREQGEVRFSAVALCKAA
Chain of USP16 (Q9Y5T5 whole entry, looked up): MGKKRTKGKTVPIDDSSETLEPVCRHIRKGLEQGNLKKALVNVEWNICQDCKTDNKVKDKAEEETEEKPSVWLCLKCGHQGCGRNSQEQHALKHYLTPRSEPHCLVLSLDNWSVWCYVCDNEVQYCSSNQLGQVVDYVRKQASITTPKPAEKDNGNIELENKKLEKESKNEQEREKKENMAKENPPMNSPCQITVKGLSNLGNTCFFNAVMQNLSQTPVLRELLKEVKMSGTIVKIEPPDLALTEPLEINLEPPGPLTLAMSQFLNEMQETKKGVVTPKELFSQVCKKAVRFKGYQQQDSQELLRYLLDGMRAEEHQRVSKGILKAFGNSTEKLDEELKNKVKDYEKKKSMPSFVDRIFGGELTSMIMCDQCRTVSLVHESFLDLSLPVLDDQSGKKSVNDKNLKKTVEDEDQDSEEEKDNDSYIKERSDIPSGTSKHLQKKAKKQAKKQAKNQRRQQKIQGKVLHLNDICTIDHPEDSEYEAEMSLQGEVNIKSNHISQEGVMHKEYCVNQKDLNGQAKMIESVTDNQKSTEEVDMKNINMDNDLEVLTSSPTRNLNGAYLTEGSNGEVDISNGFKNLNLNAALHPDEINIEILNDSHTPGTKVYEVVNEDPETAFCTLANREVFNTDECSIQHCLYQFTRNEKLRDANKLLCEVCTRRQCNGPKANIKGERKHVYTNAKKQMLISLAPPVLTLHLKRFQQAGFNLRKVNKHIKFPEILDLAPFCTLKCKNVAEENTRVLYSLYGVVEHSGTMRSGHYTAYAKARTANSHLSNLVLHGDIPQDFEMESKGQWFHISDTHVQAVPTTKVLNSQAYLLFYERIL

Regarding `O=C(CCl)Nc1nnc(CC(F)(F)F)o1`, the “log2 ratio of Biotin-Ahx-Ub-VS probe labelling” value with OTUD6B is -0.105; with OTUD7B, -0.451; in the test with PRPF8, 0.0577; in the test with PSMD7 it was -0.157; with UCHL1, -1.5 (active); with UCHL3, -0.128. Also, the “log2 ratio of Biotin-Ahx-Ub-VS probe labelling” value with UCHL5 was -0.204; in the test with USP10, -0.0274; in the test with USP15, -0.341; in the test with USP16, 0.0973.
